Assay results from PubChem BioAssay AID430 (Sanford-Burnham Center for Chemical Genomics, 2006).
Among all 63,000 compounds or so, about 1,100 (1.7%) were called active. The sample as a whole holds a higher share of actives than the screen did. Measured potencies and affinities stand elsewhere. A number with no mark means an inactive call. No stated cut-off is given here; in the data, active means cytotoxicity above about 50%; inactive means the rest.

assay: HPDE-C7 pancreatic duct cell viability loss – fluorescence, HTS (AID 430); settings: HPDE-C7 pancreatic duct cells viability, at 10 µM, stronger effect = higher value;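 further: cells exposed to compound for 48 hours before viability readout; 0% = vehicle and 100% = reference cytotoxic drug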

| Structure (SMILES) | cytotoxicity |
| --- | --- |
| COCc1cc(=O)[nH]c(Nc2nc(C)c3ccc(C)cc3n2)n1 | 5.4% |
| COc1ccccc1Nc1nc2ccccc2n1C | -9% |
| O=C(O)CCc1ccc(-c2cccs2)n1CC1CCCO1 (stereo not drawn) | -6.9% |
| CCN1CCCC1CNC(=O)C1CCCN(S(=O)(=O)c2cccc3nsnc23)C1 (stereo not drawn) | 61.7% (active) |
| COC(=O)c1ccccc1NS(=O)(=O)c1ccc2c3c(cccc13)C(=O)N2 | 24.2% |
| Cn1c(=O)cc(OCC(=O)N2CCCc3ccccc32)c2ccccc21 | -9.1% |
| Cc1ccc(C(=O)Nc2nc3ccccc3n2CCN2CCCC2)cc1 | 1.6% |
| O=C(Nc1ccc(N2CCN(C(=O)c3ccccc3)CC2)c(Cl)c1)c1ccco1 | -7.6% |
| OCCN(CCO)c1ncnc2c1sc1nc(N3CCOCC3)c3c(c12)CCCC3 | -3.9% |
| c1ccc(CN2CCN(c3ncccn3)CC2)nc1 | 6% |
| CCCOC(=O)c1[nH]c2c(c1C)C(=O)CC(c1ccc(OC)c(OC)c1)C2 (stereo not drawn) | -5.7% |
| CC(=O)Nc1cc(C(F)(F)F)ccc1N1CCOCC1 | 14.9% |
| O=C(CSc1nc2ccccc2s1)NC(=O)NCc1ccco1 | 82.9% (active) |
| O=C(NC1CCS(=O)(=O)C1)c1ccccc1C(=O)c1ccccc1 (stereo not drawn) | -4.3% |
| O=C(CN1CCN(C(=O)c2ccco2)CC1)Nc1ccc2c(c1)OCCO2 | -13.8% |
| COc1ccc(Nc2oc(-c3ccccc3Cl)nc2C#N)cc1 | 57.9% (active) |
| CCN(CC)c1ccc(NC(=O)c2cc(OC)cc(OC)c2)c(C)c1 | 53.5% (active) |
| COc1ccc(C2=NOC(C(=O)NCc3ccc(F)cc3)C2)cc1OC (stereo not drawn) | 55.2% (active) |
| O=C(Cn1nc(-c2ccccc2)c2ccccc2c1=O)NCCN1CCOCC1 | -11.2% |
| CC(C)c1nnc(NC(=O)CCS(=O)(=O)c2nc(-c3cccs3)cc(C(F)(F)F)n2)s1 | 87% (active) |
| CCOC(=O)CC12CN3CN(C1)CC(CC(=O)OCC)(C3)C2=O | -0.6% |
| CCC1CCCCN1c1nc(-c2cccc(OC)c2O)nc2ccccc12 (stereo not drawn) | -2.8% |
| O=C(CN1CCN(c2ccccc2)CC1)Nc1cccc(C(F)(F)F)c1 | -4.7% |
| Cc1ccc(NC(=O)CN(C)S(=O)(=O)c2cccc3cccnc23)cc1 | 0.4% |
| CCOC(=O)c1c(NC(=O)CN2CCOCC2)sc2c1CCCC2=O | 3.3% |

| Structure (SMILES) | cytotoxicity |
| --- | --- |
| CCOC(=O)c1c(C)c(C(=O)Nc2ccccc2)c(C)n1CC | 4.4% |
| C=CCn1c(N)cc(=O)nc1SCC(=O)Nc1ccccc1 | -16% |
| Cn1c(SC2=CS(=O)(=O)c3ccccc32)nc2ccccc21 | 49.6% |
| CCc1cccc(NC(=O)C2CCCN(S(=O)(=O)c3c(C)[nH]c(=O)[nH]c3=O)C2)c1 (stereo not drawn) | -1.3% |
| CCNC(=O)c1cc2c(=O)n3cccc(C)c3nc2n1C | -0.7% |
| CCOC(=O)N1CCN(Cc2cc(=O)oc3ccc4ccccc4c23)CC1 | 14.3% |
| Cc1onc(-c2ccccc2Cl)c1C(=O)Oc1cc(N)n(S(=O)(=O)c2ccc(F)cc2)n1 | 32.7% |
| Cn1c(N2CCC(C(N)=O)CC2)nc2c1c(=O)n(Cc1ccc(Br)cc1)c(=O)n2C | 28.6% |
| CC(CCc1ccccc1)NC(=O)C1CCN(S(=O)(=O)N2CCCCC2)CC1 (stereo not drawn) | -21.3% |
| CC1CCCC(NS(=O)(=O)c2ccc3c(c2)OCCO3)C1C (stereo not drawn) | -7.8% |
| COc1cc(-c2cc(OC)c3c(C)oc(C)c3c(=O)c2)ccc1O | 38% |
| C=C(C)COc1ccc(-c2nc(N)ncc2-c2ccc(OC)cc2)c(O)c1 | 70.7% (active) |
| CCn1c(Cc2ccccc2)nnc1SCC(=O)Nc1nc2ccccc2s1 | -5% |
| O=C1CCc2cc(S(=O)(=O)N3CCC(C(=O)NC4CCCC4)CC3)ccc2N1 | 0.9% |
| COC(=O)C1=CNC=C(C(=O)OC)C1c1ccc(C(=O)OC)cc1 | 5.1% |
| CCOC(=O)c1cnc2c(C(=O)OC)cccc2c1NCCN1CCOCC1 | -10.4% |
| CC(C)n1c(SCC(N)=O)nc2c1c(=O)n(C)c(=O)n2C | -8.7% |
| Cc1nc(SCC(=O)CC(=O)OC(C)C)c(C#N)c(C)c1C | -1.2% |
| CS(=O)(=O)c1ccc2nc(NC(=O)Cc3ccccc3)sc2c1 | 0.9% |
| CCN(C(=O)CCS(=O)(=O)c1ccc(Br)cc1)c1ccc2c(c1)OCO2 | 8.6% |
| CC(NC(=O)NCCCn1ccnc1)(C(F)(F)F)C(F)(F)F | 9.8% |
| CC(Sc1nnc(C2CCCCC2)n1N)C(=O)NCc1ccc2c(c1)OCO2 (stereo not drawn) | 0.2% |
| N#Cc1cc2c(nc1SCC(=O)Nc1sc3c(c1C#N)CCC3)CCCCC2 | 23.2% |
| COc1ccc(CCNC(=O)CN2CCN(c3cccc(Cl)c3)CC2)cc1OC | 1.7% |
| COc1cc2c(cc1OC)C1Cc3ccc(OC)c(OC)c3CN1CC2 (stereo not drawn) | -10.2% |

| Structure (SMILES) | cytotoxicity |
| --- | --- |
| CCN(CCCNC(=O)Cn1ncc2c(=O)oc3ccccc3c21)c1cccc(C)c1 | 55.1% (active) |
| O=C(CSc1n[nH]c(-c2ccccc2)n1)c1ccc(O)c(O)c1 | -0.1% |
| c1ccc(-c2oc3ncnc(NCCCN4CCOCC4)c3c2-c2ccccc2)cc1 | 48.6% |
| COCCNc1ncnc2c1cnn2Cc1ccc(Cl)cc1 | 31.2% |
| CCC(=O)N1CCc2cc(S(=O)(=O)NCCN3CCC(C)CC3)ccc21 | -1.8% |
| O=C(Oc1ccc2ccccc2c1)c1ccco1 | 5% |
| CSc1nc(N)nc(SCC(=O)c2ccccc2)c1C#N | 13.7% |
| CC(C)c1ccc(OC(=O)NCCO)cc1 | -0.9% |
| Cc1ccc(C)c(S(=O)(=O)C(C#N)c2nc3ccccc3nc2N2CC(C)OC(C)C2)c1 (stereo not drawn) | 48.7% |
| CC(C)C(c1nnnn1Cc1ccc2c(c1)OCO2)N1CCN(c2ccccc2)CC1 (stereo not drawn) | -9.2% |
| COC(=O)c1ccccc1NC(=O)CSc1nnc(-c2cccc(NC(C)=O)c2)n1C | 6.2% |
| COc1ccc(N2CCN(C(=O)CCNS(=O)(=O)c3ccc(Br)s3)CC2)cc1 | -17.4% |
| O=C(CSc1nc2sc3c(c2c(=O)n1-c1ccccc1)CCCC3)NCc1ccco1 | 85.6% (active) |
| Cc1nnc(C)n1/N=C/c1cc(Br)ccc1O | -12.5% |
| CCOc1ccc(CCNC(=O)CCN2C(=O)COc3ccccc32)cc1OCC | -19.6% |
| O=C(Nc1ccc(Nc2ccccc2)cc1)c1ccc(Br)o1 | 76.8% (active) |
| COC(=O)c1ccc(Oc2ccc3nnc(C)n3n2)cc1 | -7.1% |
| CCOc1ccc(-c2[nH]ncc2-c2ccc(OC)c(OC)c2)c(O)c1 | 53.7% (active) |
| Cn1c(Cc2ccccc2)nnc1SCC(=O)Nc1ccccc1N1CCOCC1 | 2.9% |
| O=C(c1ccc(F)cc1)c1ccc(N2CCCC2)cc1 | -17.7% |
| CCC(=O)Nc1ccc(NC(=O)c2cc3ccccc3o2)cc1 | -18.1% |
| N#Cc1cn(Cc2cccc(Cl)c2)c2ccccc12 | 56.1% (active) |
| CCOc1ccc(-c2nc(N)nc(C)c2-c2ccc(OC)c(OC)c2)c(O)c1 | 3.7% |
| CC(C)CCN1C(=O)CCC1(C)C(=O)NC1CCCCCC1 (stereo not drawn) | -16.5% |
| COc1ccc(Cn2c3nc4ccccc4nc3c3c(=O)n(Cc4ccco4)cnc32)cc1 | 20.7% |

| Structure (SMILES) | cytotoxicity |
| --- | --- |
| Cc1csc(C(C#N)C(=O)c2ccncc2)n1 (stereo not drawn) | -11% |
| Cc1ncoc1C(=O)Nc1ccc(Oc2ccccc2)cc1 | -20.9% |
| O=C(O)c1[nH]c2ccc(Cl)cc2c1CC(=O)N1CCN(C(=O)c2ccco2)CC1 | -1% |
| Cc1cc(C(=O)COC(=O)c2ccc3c(c2)OCO3)c(C)n1Cc1cccs1 | -3.8% |
| COC(=O)c1ccc(-c2ccco2)n1Cc1nc(-c2ccc(OC)c(OC)c2)oc1C | 71.6% (active) |
| C1CCN(c2nc(N3CCCCC3)nc(N3CCNCC3)n2)CC1 | 2.9% |
| O=C(CN1CCN(Cc2ccccc2)CC1)Nc1ccc(Cl)cn1 | 3.5% |
| CCc1nnc(NC(=O)CSc2nnc(-c3ccccc3O)n2-c2ccc(C)cc2)s1 | -7.9% |
| CCCCOC(=O)n1c(=O)oc2cc(S(=O)(=O)N3CCCCC3)ccc21 | 4.7% |
| COc1cc(NS(=O)(=O)c2ccc(C)cc2)c2ncccc2c1 | 57.2% (active) |
| Nc1ccccc1-c1nnc(SCc2ccccc2F)[nH]c1=O | 3.6% |
| Cc1ccsc1C1NC(=O)c2ccccc2N1 (stereo not drawn) | -19.5% |
| N#Cc1c(N)oc(-c2ccccc2)c1-c1ccccc1 | -7.1% |
| O=C(Nc1cccnc1)c1cc2nc(C3CC3)cc(C(F)(F)F)n2n1 | -15.8% |
| Cc1cc(-c2nnc3sc(C4CCCCC4)nn23)n[nH]1 | 4.3% |
| Cc1[nH]nc(-c2ccc(O)cc2O)c1Oc1ccccc1 | 69.8% (active) |
| c1csc(-c2ccc3ccccc3n2)c1 | 9.1% |
| Cn1c(CNc2ccc(Cl)cc2)nc2ccccc21 | -13% |
| CC(=O)c1sc(NC(=O)c2ccc(Cn3cc(Br)cn3)o2)nc1C | 3.3% |
| CSC1=C(C#N)C2(CCCC2)C(C#N)=C(N)N1 | 22.6% |
| c1cn2c(NC3CCCC3)c(-c3ccc(N4CCOCC4)cc3)nc2cn1 | 2.8% |
| Cc1cc(C(=O)NCCCN2CCN(C3CCCCC3)CC2)n(-c2ccccc2)n1 | 1.4% |
| O=C(Oc1ccc(Cl)c2cccnc12)N1CCOCC1 | 10.3% |
